Data reported in PubChem BioAssay (NCI).
This is part of a sample that, as a whole, favours compounds with a hit. Of some 83,000 tested, about 20% had one in any assay.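 Activity criterion: percent growth below 10, measured after cells in 96-well plates were exposed to a single compound concentration for 48 hours.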 Calls of active or inactive are those of the source.

What was measured:
Experiment in all cases: NCI-60 one-dose screen, 48 h (100 = growth as untreated, 0 = no growth, -100 = all killed)
Conditions in all cases: 10 µM unless noted
HCT-15 colon = test system: HCT-15 colon
SNB-75 CNS = test system: SNB-75 CNS
SNB-19 CNS = test system: SNB-19 CNS
PC-3 prostate = test system: PC-3 prostate
SK-MEL-5 melanoma = test system: SK-MEL-5 melanoma
UACC-62 melanoma = test system: UACC-62 melanoma
LOX IMVI melanoma = test system: LOX IMVI melanoma
SK-MEL-28 melanoma = test system: SK-MEL-28 melanoma
EKVX NSCLC = test system: EKVX NSCLC
SN12C renal = test system: SN12C renal
UO-31 renal = test system: UO-31 renal
ACHN renal = test system: ACHN renal
CAKI-1 renal = test system: CAKI-1 renal
A498 renal = test system: A498 renal
CCRF-CEM leukemia = test system: CCRF-CEM leukemia
MOLT-4 leukemia = test system: MOLT-4 leukemia
U251 CNS = test system: U251 CNS
TK-10 renal = test system: TK-10 renal
SK-MEL-2 melanoma = test system: SK-MEL-2 melanoma

Measured: growth

CC(=O)c1cc(C)c(OC(=O)c2ccccc2)c(C)c1
inactive: HCT-15 colon 92.2% | SNB-75 CNS 82.6% | SNB-19 CNS 103% | PC-3 prostate 89.9% | SK-MEL-5 melanoma 88.9% | UACC-62 melanoma 90.7% | LOX IMVI melanoma 90.2% | SK-MEL-28 melanoma 117% | EKVX NSCLC 96.5% | SN12C renal 102% | UO-31 renal 84.3% | ACHN renal 103% | CAKI-1 renal 79.3% | A498 renal 105% | CCRF-CEM leukemia 85.4% | MOLT-4 leukemia 93.3%

O=C1c2ccccc2-c2cn(Cc3ccccc3)c3cccc(c23)C1c1cccnc1 (stereo unspecified)
inactive: HCT-15 colon 31.2% | SNB-75 CNS 23.2% | SNB-19 CNS 54% | U251 CNS 25% | PC-3 prostate 55.4% | SK-MEL-5 melanoma 21.7% | UACC-62 melanoma 47.3% | LOX IMVI melanoma 57.4% | SK-MEL-28 melanoma 53.9% | EKVX NSCLC 80.5% | SN12C renal 59.5% | UO-31 renal 54.9% | TK-10 renal 55.7% | ACHN renal 51.2% | CAKI-1 renal 51.4% | A498 renal 43.3% | CCRF-CEM leukemia 19.3% | MOLT-4 leukemia 34.8%

COc1ccc(C2OCC(C)(C)CO2)cc1OC
inactive: HCT-15 colon 106% | SNB-19 CNS 112% | U251 CNS 94.8% | PC-3 prostate 95% | SK-MEL-5 melanoma 96.5% | UACC-62 melanoma 99.9% | LOX IMVI melanoma 95.2% | SK-MEL-28 melanoma 121% | SK-MEL-2 melanoma 106% | SN12C renal 98.5% | UO-31 renal 89.8% | TK-10 renal 109% | ACHN renal 107% | A498 renal 115% | CCRF-CEM leukemia 94.3% | MOLT-4 leukemia 100%

Cc1nn2c(-c3nc4ccc(Cl)cc4[nH]3)c(-c3ccc(F)cc3)nc2s1
inactive: HCT-15 colon 76.4% | SNB-75 CNS 86.3% | SNB-19 CNS 112% | U251 CNS 97.6% | PC-3 prostate 78.6% | SK-MEL-5 melanoma 90.9% | UACC-62 melanoma 91.6% | LOX IMVI melanoma 91.1% | SK-MEL-28 melanoma 93.8% | SK-MEL-2 melanoma 105% | SN12C renal 106% | UO-31 renal 86.9% | TK-10 renal 97.1% | ACHN renal 102% | CAKI-1 renal 94.8% | CCRF-CEM leukemia 72% | MOLT-4 leukemia 72.6%

COC(=O)CCC(=O)c1ccccc1
inactive: HCT-15 colon 102% | SNB-75 CNS 117% | SNB-19 CNS 102% | U251 CNS 100% | PC-3 prostate 117% | SK-MEL-5 melanoma 130% | UACC-62 melanoma 104% | SK-MEL-28 melanoma 108% | SK-MEL-2 melanoma 110% | EKVX NSCLC 89.7% | SN12C renal 103% | UO-31 renal 118% | TK-10 renal 118% | ACHN renal 106% | CAKI-1 renal 96.8% | A498 renal 112% | CCRF-CEM leukemia 101% | MOLT-4 leukemia 101%

COc1cc2nc(SCc3cc(OC)c(OC)c(OC)c3)n(-c3ccccc3OC)c(=O)c2cc1OC
inactive: HCT-15 colon 75.4% | SNB-75 CNS 62.8% | U251 CNS 86.8% | PC-3 prostate 61.1% | UACC-62 melanoma 72.5% | LOX IMVI melanoma 77.3% | SK-MEL-28 melanoma 78.9% | SN12C renal 98% | UO-31 renal 36.3% | ACHN renal 88.5% | CAKI-1 renal 42.9% | A498 renal 25.5% | MOLT-4 leukemia 46.8%

O=C1c2c(c3c4cc(Br)ccc4[nH]c3c3ccc4ccccc4c23)C(=O)N1O
inactive: HCT-15 colon 85.4% | SNB-75 CNS 79.8% | U251 CNS 68.5% | PC-3 prostate 79% | SK-MEL-5 melanoma 96.7% | UACC-62 melanoma 59.9% | LOX IMVI melanoma 67.8% | SK-MEL-28 melanoma 106% | SK-MEL-2 melanoma 106% | EKVX NSCLC 87.3% | UO-31 renal 101% | TK-10 renal 117% | ACHN renal 73.3% | CAKI-1 renal 69.6% | MOLT-4 leukemia 68.5%

COc1ccccc1/C=C/C(=O)/C=C/c1ccccc1O
inactive: SNB-75 CNS 31.3% | SNB-19 CNS 31.8% | SK-MEL-5 melanoma 63.7% | SK-MEL-2 melanoma 72.5% | EKVX NSCLC 46.2% | A498 renal 108%
active: HCT-15 colon -17.7% | U251 CNS -78.9% | UACC-62 melanoma -58.9% | LOX IMVI melanoma -67.7% | SK-MEL-28 melanoma -86.9% | SN12C renal -18.7% | UO-31 renal -83.4% | TK-10 renal -0.117% | ACHN renal -81.1% | CAKI-1 renal -62.5% | MOLT-4 leukemia -26.3%

c1ccc2cc(-c3n(Cc4ccc5ccccc5n4)c4ccccc4[n+]3Cc3ccc4ccccc4n3)ccc2c1
inactive: HCT-15 colon 18.8%
active: SNB-75 CNS -32.8% | SNB-19 CNS 6.22% | U251 CNS -7.46% | PC-3 prostate 0.461% | SK-MEL-5 melanoma -96% | UACC-62 melanoma -60.6% | LOX IMVI melanoma -85.8% | SK-MEL-28 melanoma -24.2% | SK-MEL-2 melanoma -42.9% | EKVX NSCLC 4.21% | UO-31 renal -14.3% | ACHN renal 7.63% | CAKI-1 renal -47.6% | A498 renal -22.3% | MOLT-4 leukemia -32.8%

O=C(Nc1ccc(F)cc1)c1ccc(C(=O)Nc2ccc(F)cc2)cc1
inactive: HCT-15 colon 89.1% | SNB-75 CNS 84.1% | PC-3 prostate 99.6% | SK-MEL-5 melanoma 99.9% | UACC-62 melanoma 107% | LOX IMVI melanoma 103% | SK-MEL-28 melanoma 98.6% | SK-MEL-2 melanoma 105% | SN12C renal 102% | UO-31 renal 87.8% | TK-10 renal 108% | ACHN renal 99.8% | CAKI-1 renal 94.2% | A498 renal 90.4% | CCRF-CEM leukemia 102% | MOLT-4 leukemia 94.4%

O=C1C=CC(=O)N1CCCCCCCCCCN1C(=O)C=CC1=O
inactive: HCT-15 colon 92.4% | SNB-75 CNS 95.7% | SNB-19 CNS 108% | U251 CNS 76.9% | PC-3 prostate 82.2% | SK-MEL-5 melanoma 95.8% | UACC-62 melanoma 102% | LOX IMVI melanoma 42.9% | SK-MEL-28 melanoma 97% | SK-MEL-2 melanoma 96% | EKVX NSCLC 97.8% | SN12C renal 94.8% | TK-10 renal 106% | ACHN renal 80.3% | CAKI-1 renal 15.2% | A498 renal 147% | CCRF-CEM leukemia 16.5% | MOLT-4 leukemia 18.3%

Cc1nc2cc(Nc3nc(NCCN)nc(Nc4ccc(F)cc4)n3)ccc2n1Cc1ccccc1
active: CCRF-CEM leukemia -13.7% | MOLT-4 leukemia -14.4%
inactive: HCT-15 colon 100% | SNB-75 CNS 84.2% | SNB-19 CNS 91.6% | U251 CNS 77.4% | SK-MEL-5 melanoma 86.6% | LOX IMVI melanoma 58.2% | SK-MEL-28 melanoma 107% | SK-MEL-2 melanoma 90.5% | SN12C renal 85.1% | UO-31 renal 89.3% | TK-10 renal 101% | ACHN renal 96.8% | CAKI-1 renal 94.2% | A498 renal 67.4%

COC(=O)/C=C1/CCC2C3CCC4=CC(=O)C(Br)CC4(C)C3C(=O)CC12C (stereo unspecified)
active: CCRF-CEM leukemia 5.9%
inactive: HCT-15 colon 66.6% | SNB-75 CNS 70.8% | SNB-19 CNS 78.9% | PC-3 prostate 53.5% | SK-MEL-5 melanoma 57.4% | UACC-62 melanoma 73.5% | LOX IMVI melanoma 38.2% | SK-MEL-28 melanoma 94.5% | EKVX NSCLC 98% | SN12C renal 82.9% | UO-31 renal 81.1% | ACHN renal 72.5% | CAKI-1 renal 73.9% | MOLT-4 leukemia 52.3%

Cc1nc2cc(Nc3nc(Nc4ccc(F)cc4)nc(-c4cccs4)n3)ccc2n1Cc1ccccc1
inactive: HCT-15 colon 30.3% | SNB-75 CNS 52.2% | SNB-19 CNS 66.7% | PC-3 prostate 29.4% | SK-MEL-5 melanoma 76.5% | UACC-62 melanoma 61.5% | LOX IMVI melanoma 64.8% | SK-MEL-28 melanoma 74.3% | SK-MEL-2 melanoma 72.9% | SN12C renal 70.3% | UO-31 renal 36.5% | TK-10 renal 62.7% | ACHN renal 45.6% | CAKI-1 renal 70.2% | MOLT-4 leukemia 23.5%

Cc1cccc2c(=O)c3c(sc12)c(NCCNCCO)nc1ccccc13
inactive: SNB-75 CNS 32.8% | SNB-19 CNS 49.6% | U251 CNS 13.4% | PC-3 prostate 38.7% | SK-MEL-5 melanoma 39.5% | UACC-62 melanoma 26% | SK-MEL-2 melanoma 79.3% | EKVX NSCLC 41.6% | SN12C renal 33.4% | UO-31 renal 29.6% | TK-10 renal 34.9% | CAKI-1 renal 22.1% | CCRF-CEM leukemia 13.7%
active: HCT-15 colon 0.304% | LOX IMVI melanoma -89.8% | SK-MEL-28 melanoma -67.4% | ACHN renal -19.2% | MOLT-4 leukemia -31.1%

N#CC1=C(N)Oc2cc(N)ccc2C1c1ccc(F)cc1 (stereo unspecified)
inactive: HCT-15 colon 46.9% | SNB-19 CNS 81.1% | U251 CNS 83.4% | PC-3 prostate 90.8% | UACC-62 melanoma 74.7% | LOX IMVI melanoma 78.1% | SK-MEL-28 melanoma 84.8% | SK-MEL-2 melanoma 79.8% | EKVX NSCLC 97.1% | SN12C renal 90.4% | UO-31 renal 79.5% | TK-10 renal 84.8% | ACHN renal 99.4% | CAKI-1 renal 62.6% | A498 renal 64.8% | CCRF-CEM leukemia 66.6% | MOLT-4 leukemia 70.8%

CCOc1ccc(/C=N\N2CCCCCC2)cc1OCC
inactive: HCT-15 colon 62.1% | SNB-75 CNS 85.2% | SNB-19 CNS 96.2% | U251 CNS 86% | SK-MEL-5 melanoma 83.1% | UACC-62 melanoma 75.1% | SK-MEL-28 melanoma 95.5% | SK-MEL-2 melanoma 103% | EKVX NSCLC 76.8% | SN12C renal 82.7% | TK-10 renal 97.7% | ACHN renal 88.7% | CAKI-1 renal 90.8% | CCRF-CEM leukemia 102% | MOLT-4 leukemia 106%

O=C1c2ccccc2-c2nnc(-c3ccc(Br)cc3)cc21
active: LOX IMVI melanoma 1.78% | SK-MEL-2 melanoma -0.262% | MOLT-4 leukemia 4.61%
inactive: HCT-15 colon 59.8% | SNB-75 CNS 36.9% | SNB-19 CNS 87.1% | U251 CNS 28.8% | PC-3 prostate 51.3% | SK-MEL-5 melanoma 51.1% | UACC-62 melanoma 16% | SK-MEL-28 melanoma 13.8% | SN12C renal 27.9% | UO-31 renal 46.9% | TK-10 renal 119% | ACHN renal 34.8% | CAKI-1 renal 60.3% | A498 renal 97% | CCRF-CEM leukemia 20.7%

COc1cccc(Nc2nc(NCCO)c3ccccc3n2)c1
inactive: HCT-15 colon 88.6% | SNB-75 CNS 63.7% | SNB-19 CNS 76.9% | U251 CNS 73.7% | PC-3 prostate 24.4% | UACC-62 melanoma 67.1% | LOX IMVI melanoma 75% | SK-MEL-28 melanoma 91.7% | SK-MEL-2 melanoma 103% | SN12C renal 81.6% | UO-31 renal 74.4% | TK-10 renal 106% | ACHN renal 79.7% | CAKI-1 renal 70.6% | A498 renal 43.8% | CCRF-CEM leukemia 22.4% | MOLT-4 leukemia 48.1%
